We go through 40 molecules from PubChem BioAssay AID720518 (National Center for Advancing Translational Sciences (NCATS), 2013).

Results filed as inconclusive are left out. Where a call stands in place of a potency, no number is given. Calls of active or inactive are those of the source. Calls come from the whole dose curve.
Potency is the fitted concentration of half-maximal effect.

This test in a line: qHTS for Inhibitors of Cell Surface uPA Generation: Wild-type Protective Antigen (WT-PrAg) Counterscreen for Cherry-picked Compounds. To be noted: cells, WT protective antigen toxicity counterscreen; series mostly up to 115 µM. In general terms: In qHTS, concentration-response curves come from the screen itself.
Consider `Cc1nc([N+](=O)[O-])cn1CCCCN1C(=O)c2ccccc2C1=O`, for which the Potency entry is “inactive”.

As to `C[C@@H]1O[C@@H](O[C@@H]2C(=O)c3c(O)cc(O)cc3O[C@H]2c2ccc(O)c(O)c2)[C@H](O)[C@H](O)[C@H]1O`, the Potency result is “inactive”.

Regarding `COc1ccc(C(CNC(=O)C(C)Oc2ccc(Br)cc2)N2CCCC2)cc1` (stereo not given), the Potency result is “inactive”.

As to `O=C(CN(c1ccccc1F)S(=O)(=O)c1ccccc1)Nc1ccc2c(c1)OCCO2`, the Potency result was “inactive”.

With `C=CCOC(=O)C1=C(C)NC(C)=C(C(=O)OCC=C)C1c1cn(-c2ccccc2)nc1-c1ccco1`, the Potency entry is “inactive”.

Turning to `COc1ccc(Cc2nnc(NC(=O)Nc3ccc(F)cc3)s2)cc1`, the Potency result was “inactive”.

As to `O=C1C=CC(O)(c2cc(=O)c3c(O)cc(O)cc3o2)C=C1`, the Potency is 16.5 µM (active).

In the case of `O=C(Nc1cccc(-c2nn[nH]n2)c1)c1ccc(Cl)s1`, the Potency result was “inactive”.

Regarding `COc1ccc(CNCCC2(C(C)C)CCOC(C)(C)C2)cc1` (stereo not given), the Potency entry is “inactive”.

With `COc1ccc(C(=O)NCCCN2CCOCC2)cc1`, the Potency result was “inactive”.

On to `O=C(C1=C[C@H](c2ccccc2)C[C@H](OCCCCO)O1)N1CCN(Cc2ccc3c(c2)OCO3)CC1`, for which the Potency entry was “inactive”.

In the case of `CC1(C)Oc2ccc3ccc(=O)oc3c2[C@@H](O)[C@H]1O`, the Potency result is “inactive”.

Turning to `Cc1noc(C)c1COc1ccc(C(=O)O)cc1`, the Potency result was “inactive”.

For the molecule `COC(=O)C(CCSC)NC(=O)Cn1ncc2c(=O)oc3ccccc3c21` (stereo not given), the Potency result is “inactive”.

Regarding `Cc1cc(SCc2ccc(Cl)cc2)nc(=O)[nH]1`, the Potency entry is “inactive”.

For the molecule `CN(CC(=O)NCc1ccco1)CC(=O)Nc1c(Cl)cccc1Cl`, the Potency entry is “inactive”.

Consider `CSc1nc(N)nc2c1ncn2CC(=O)NCC1CCCO1` (stereo not given), for which the Potency result is “inactive”.

As to `CCCCN(CC)CCNC(=O)c1cc2cc3ccc(Cl)cc3nc2o1`, the Potency result is “inactive”.

With `COc1ccc(-c2cc3nc(-c4ccccc4)cc(N4CCCC(O)C4)n3n2)cc1` (stereo not given), the Potency result was “inactive”.

Regarding `Cc1cccc(C(=O)Nc2cc(=O)n(C)c(=O)n2C)c1`, the Potency result was “inactive”.

Regarding `CC1(C)C([N+](=O)[O-])C(c2ccc(F)cc2)NC(c2ccc(F)cc2)C1[N+](=O)[O-]` (stereo not given), the Potency result is “inactive”.

On to `Cc1ccnc(N2CCN(C(=O)CSc3nc4ccccc4nc3N3CCC(C)CC3)CC2)c1`, for which the Potency entry was “inactive”.

Take `COc1cccc(NC(=O)N2C3CCCC2CC(NC(C)=O)C3)c1` (stereo not given): the Potency result was “inactive”.

For `O=C1CCCc2ccccc2N1Cc1ccc(F)cc1`, the Potency entry is “inactive”.

Take `CCN(c1ccccc1)S(=O)(=O)c1ccc(NC(=O)c2ccco2)cc1`: the Potency entry is “inactive”.

For the molecule `Cc1nc2nc(C)c(NS(=O)(=O)c3ccc(Cl)cc3)c(=O)n2[nH]1`, the Potency result was “inactive”.

As for `COc1cc2oc(=O)ccc2cc1[C@H](O)[C@@H](O)C(C)(C)O`, the Potency entry was “inactive”.

Turning to `O=C(N/C(=C\c1cccc([N+](=O)[O-])c1)C(=O)N1CCOCC1)c1ccc([N+](=O)[O-])cc1`, the Potency result is “inactive”.

Regarding `CCNC(=S)NNC(=O)c1ccncc1`, the Potency result was “inactive”.

Regarding `CCCCn1c(N)c(N(CCC(C)C)C(=O)c2sc3nc4n(c(=O)c3c2C)CCC4)c(=O)[nH]c1=O`, the Potency result was “inactive”.

On to `COc1cc(CNCc2ccc3c(c2)OCO3)c([N+](=O)[O-])cc1OC`, for which the Potency entry is “inactive”.

Regarding `CCc1ccccc1NC(=O)CN(C)C(=O)CSc1nnc(Nc2cccc(C)c2C)s1`, the Potency entry is “inactive”.

Take `Cc1ccc(S(=O)(=O)NCC(=O)N/N=C/c2ccc(Cl)cc2)cc1`: the Potency entry is “inactive”.

As for `CS/C(=C\[N+](=O)[O-])Nc1ccccc1`, the Potency entry is “inactive”.

Consider `O=C(CNC(=O)c1ccc(Br)o1)NNC(=O)c1ccccc1`, for which the Potency entry is “inactive”.

For `CC(=O)NCCc1cnc[nH]1`, the Potency entry was “inactive”.

Consider `CN(C)CCNC(=O)Nc1ccc([N+](=O)[O-])cc1`, for which the Potency result is “inactive”.

On to `CCOC(=O)[C@H]1[C@H]2COc3ccc(Br)cc3[C@@H]2N2C(=O)c3c(C)cc(C)cc3NC(=O)[C@@]12C`, for which the Potency result was “inactive”.

Regarding `COc1ccc(C2NC(=O)CCC2[N+](=O)[O-])c(OC)c1OC` (stereo not given), the Potency result is “inactive”.

For the molecule `Cc1nc(NC(=O)CSc2nnc(C3CC3)n2C)sc1C(=O)N(C)C`, the Potency entry was “inactive”.
